Screening data from PubChem.
HepG2 tox = kills HepG2 cells in TGF-b inhibitor counter-screen; HepG2 CAGA-GFP viability, ATP luminescence, 18 h; Potency, µM (series often up to 46.1 µM), inactives show at the highest dose activity change, negative = cytotoxicity, usual class: cytotoxic; 410,000 tested, 0.76% active; AID 588856; also: potency is read from the fitted curve at half-maximal effect
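CellTiter-Glo luminescence gave cytotoxicity after 18 hours at 37 degrees C. The cells were HepG2 CAGA-GFP in 1% FBS DMEM, stimulated with 500 pg/mL TGF-beta after compound addition. %Activity was normalised to no-cell wells (complete cell-killing) and DMSO (no toxicity), and curves were fitted and classified.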
DRD3 antagonist = D3 dopamine receptor (human) antagonism; P35462; 360,000 tested, 2.5% active; max response, negative = inhibition, %; D3R cells, DiscoveRx beta-arrestin luminescence, antagonist mode; stronger effect = lower value; AID 652054; in the data active = max response below about -50%; inconclusive = no clear call, values can overlap the other calls; also: % is scaled to controls: 0 for no effect and ±100 for the full control effect
Target sequence (P35462 whole entry, looked up): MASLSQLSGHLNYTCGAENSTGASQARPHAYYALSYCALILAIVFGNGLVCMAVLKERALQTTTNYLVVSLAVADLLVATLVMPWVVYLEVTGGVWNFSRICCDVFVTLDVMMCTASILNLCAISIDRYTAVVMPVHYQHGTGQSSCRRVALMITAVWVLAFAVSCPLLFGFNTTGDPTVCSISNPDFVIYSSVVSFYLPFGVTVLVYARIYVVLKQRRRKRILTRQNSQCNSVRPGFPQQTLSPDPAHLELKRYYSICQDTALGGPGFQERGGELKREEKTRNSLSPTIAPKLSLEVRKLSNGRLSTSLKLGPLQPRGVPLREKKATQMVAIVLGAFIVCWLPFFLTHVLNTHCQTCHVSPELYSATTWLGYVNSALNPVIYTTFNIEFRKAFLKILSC
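Cells plated overnight at 1500 cells/well, then exposed to library compounds with dopamine controls for 90 minutes at 37 degrees C. DiscoveRx reagent added for 30–60 minutes at room temperature; luminescence read, quantitative HTS format.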
S2 tox = viability counter-screen for ATXN expression inhibitors. S2 cells (HEK-293 line with an ATXN2-luciferase reporter) viability, CellTiter-Fluor protease fluorescence, 24 h. Potency, µM (titrated, usually from 56.7 µM), actives largely listed as cytotoxic. 400,000 tested, 0.49% active; also: potency is read from the fitted curve at half-maximal effect; nearly all actives have a fitted effect of over 40% in size
DRD3 agonist = agonists of human D3 dopamine receptor; P35462; D3R DiscoveRx beta-arrestin cells, luminescence, 90 min; max activation, %; 410,000 tested, 0.58% active; AID 652048; in the data active = max activation above about 30%; also: 0% is about no effect
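Cells at 1500/well, incubated overnight, then treated with pinned compounds (dopamine as control) for 90 min at 37 degrees C. DiscoveRx reagent added for 30 - 60 minutes at room temperature; luminescence read.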
ATXN2 expr inh = ATXN2 expression inhibition | AID 1745845 | 360,000 tested, 0.72% active | HEK-293 ATXN2-luciferase reporter, luminescence, 24 h | Potency, µM (doses to about 57 µM), inactives show at the highest dose activity change, negative = inhibition, usual class: inhibitors; also: potency is read from the fitted curve at half-maximal effect; % is scaled to controls: 0 for no effect and ±100 for the full control effect; nearly all actives have a fitted effect of over 55% in size
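ATXN2-luciferase reporter cells (luciferase flanked by upstream and downstream ATXN2 gene portions) were treated 24 h at 37 °C with compounds at up to 57 uM. SteadyGlo luminescence gave expression; GF-AFC fluorescence gave viability.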
TGFb SMAD3 inh = TGF-b pathway inhibition | 410,000 tested, 1.2% active | HepG2 CAGA-GFP TGF-b/SMAD3 reporter, GFP fluorescence, 18 h; TGF-beta stimulated, 500 pg/mL final | Potency, µM (top dose mostly 46.1 µM), inactives show top-dose activity, negative = inhibition, hits mostly inhibitors | AID 588855; also: potency is read from the fitted curve at half-maximal effect; % is scaled to controls: 0 for no effect and ±100 for the full control effect; nearly all actives have a fitted effect of over 65% in size
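HEPG2 CAGA-GFP, 1000 cells/well; 2 h settle, 37 C; cpd via pin tool; TGF-b 500 pg/mL final; 18 h, 37 C; GFP imaging ex488/em500-530; %Activity normalised to -TGF-b and +DMSO controls; CRC fit, curve class.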
Numbers without * were called inactive; i = inactive; ? = inconclusive; / = no result given; ! = not confirmed by another sample; [ ] = dose if it differs, or a comment. In the library only some 4.7% were active in any assay of this set; here they are far more common. Unless noted, calls follow the shape of the dose curve; as a rule, active = well fitted curve in the direction sought with a large enough effect; inconclusive = small, poorly fitted or top-dose-only effect, or another doubt; inactive = no such curve, though single readings can be large; an effect the other way counts as inactive or inconclusive.

SMILES | HepG2 tox | DRD3 antagonist | S2 tox | DRD3 agonist | ATXN2 expr inh | TGFb SMAD3 inh
CC(=O)c1cc2ccccc2s1 | / | / | i | / | 3% | /
Cc1ccc2oc(-c3ccc(C)c(NC(=O)COc4ccccc4C)c3)nc2c1 | 4% | / | / | / | / | 8%
O=c1c2ccccc2nc(N2CCN(c3cccc(Cl)c3)CC2)n1-c1ccccc1 | -47% | / | / | -9 | / | 7.1µM*
COCCNC(=O)CSc1ccc(Cl)cc1 | 5% | 4 | ? | 4 | -11% | -4%
Cc1cccc(NS(=O)(=O)c2ccc(NC(=O)CN(c3cc([N+](=O)[O-])ccc3C)S(C)(=O)=O)cc2)c1 | -2% | -24 | ? | -20 | ? | 16µM*
CC1CCC(C(C)C)C(OC(=O)Cn2c(-c3ccc(Br)cc3)[n+](C)c3ccccc32)C1 (stereo unspecified) | 25µM*! | -67*! | ? | -8 | ? | 13µM*
CCNC(=O)N1CCN(CCCC(c2ccc(F)cc2)c2ccc(F)cc2)CC1 | -33% | -114* | ? | -88 | ? | -11%
Cc1cc(C)c(NC(=O)C(C)N2CCCCCC2)c(C)c1 (stereo unspecified) | -8% | 21 | i | -2 | / | -11%
CCOc1ccc(NC(=O)CCc2c(C)nc3c(c(C)nn3-c3ccccc3)c2C)cc1 | -2% | / | i | -3 | 10% | -14%
O=C(NCc1ccc(OC(F)(F)F)cc1)c1cccc2c1C(=O)c1ccc(N3CCCC3)cc1S2(=O)=O | -10% | -51* | ? | -13 | 9% | -3%
CS[C@H]1SC[C@@H]2C(=O)N(C)[C@H](C(C)C)C(=O)OC[C@H](NC(=O)c3cnc4ccccc4n3)C(=O)N[C@H](C)C(=O)N(C)[C@@H]1C(=O)N(C)[C@H](C(C)C)C(=O)OC[C@H](NC(=O)c1cnc3ccccc3n1)C(=O)N[C@H](C)C(=O)N2C | / | / | / | / | 0.011µM* | /
CCSc1ncc(Cl)c(C(=O)Nc2ccccc2OC)n1 | -36% | 30 | ? | 10 | ? | -12%
CC(C)CCNC1=NCCCCC1 | 11µM* | -2 | i | 2 | 4% | ?
CCOc1ccccc1N1CC(c2nc3ccccc3n2CCOc2ccc(OC)cc2)CC1=O (stereo unspecified) | 13µM* | / | 32µM* | -10 | ? | ?
O=C(CSc1nc2[nH]ncc2c(=O)[nH]1)NCc1ccc(F)cc1 | 1% | -50* | i | 0 | 0% | ?
Clc1ccccc1C(c1ccccc1)(c1ccccc1)n1ccnc1 | 20µM* | -28 | ? | 0 | ? | ?
CCc1ccc(NC(=O)c2ccc(CNS(=O)(=O)c3ccc4c(c3)C(C)(C)C(=O)N4C)cc2)cc1 | -28% | / | / | 4 | / | -31%
COC(=O)C1=CN(c2ccc3c(c2)OCO3)C(N)=C(C#N)C1c1ccccc1 (stereo unspecified) | / | -15 | / | -2 | / | /
O=C(Nc1ccccc1)c1ccc(-c2ccccc2C(F)(F)F)o1 | -28% | -11 | ? | -22 | 19% | ?
COc1ccc(NC(=O)c2c(-c3ccccc3)c(-c3ccccc3)nn(C)c2=O)cc1OC | -42% | / | / | 1 | / | -21%
CN(C)CC(C)(C)CNC(=O)c1cnn(-c2ncc3c(n2)-c2ccccc2CC3)c1-c1ccco1 | / | / | i | / | / | /
CC(C)Sc1nc(N)c2c3c(sc2n1)CN(C)CC3 | 3% | -58* | i | -14 | 16% | 0%
CC1(C)N=C(N)N=C(N)N1c1ccc(OCC(=O)N2CCOCC2)c(Cl)c1 | 0.1µM* | 6 | i | 10 | / | -5%
COC(=O)C1=C(C)N(Cc2ccccc2)C(=S)N[C@H]1c1ccc(Br)cc1 | -1% | -18 | ? | 0 | ? | 13µM*
CCOc1cc(/C=N/O)ccc1OCc1ccc(F)cc1 | -41% | 10 | i | 7 | 24% | -17%
SMILES | HepG2 tox | DRD3 antagonist | S2 tox | DRD3 agonist | ATXN2 expr inh | TGFb SMAD3 inh
O=C(CCc1nc(-c2ccccc2F)no1)NC1CCN(Cc2ccccc2)CC1 | 4% | -51* | i | -1 | -11% | 10%
Cc1ccc(S(=O)(=O)NCCCN2CCCC2)cc1 | -5% | -53* | i | -17 | -3% | -11%
Nc1ccc(N)c([N+](=O)[O-])c1 | / | / | ? | -29 | 12%[116 µM] | /
Cc1cccc(C(=O)OCC(=O)NC(=O)NC2CCCCC2)c1 | -1% | -117* | ? | 3 | / | -9%
CN(C)c1ccc(/C=N\NC(=O)c2csnn2)cc1 | -20% | -8 | i | 0 | -9% | 7%
CN1CCN(c2nc(-c3ccccc3)nc(-c3ccccc3)c2C#N)CC1 | -4% | -29 | ? | -3 | -29%[11.3 µM] | 10%
CCCCCC(O)(c1ccc(OC)cc1)C(CN1CCOCC1)c1ccccc1 (stereo unspecified) | -20% | -18 | ? | 2 | -32% | 13µM*
CCOc1cc(C(=O)N/N=C/c2ccoc2)cc(OCC)c1OCC | 5% | -70* | i | -16 | 13% | -22%
Cc1ccc2nc(-c3ccccc3)c(Cc3ccccc3C(F)(F)F)n2c1 | -83% | -54* | ? | -18 | ? | ?
CCCC(=O)NC(c1ccc(OC)cc1)c1ccc2cccnc2c1O (stereo unspecified) | -9% | -12 | / | 0 | 1.9µM* | ?
CCCCc1ccc(NC(=S)NCc2cccc(OC)c2)cc1 | -17% | 14 | i | -2 | -17% | ?
CCCn1c(=NC(=O)c2cc3ccccc3o2)c(C(=O)OCC)cc2c(=O)n3ccccc3nc21 | -19% | / | i | 4 | 3% | -27%
COc1cc2c(cc1NC(=O)C(C)Oc1ccc(Cl)cc1Cl)oc1ccccc12 (stereo unspecified) | -46% | / | i | 0 | 13% | 0%
CN(C)c1ccc(C(=C2c3ccccc3-c3ccccc32)c2ccc(N(C)C)cc2)cc1 | 0% | / | / | / | / | 6%
Cc1ccc(-n2c(SCC(=O)N3CCOCC3)nnc2-c2ccncc2)cc1 | -1% | -76* | i | 7 | -3% | 0%
CCN1CCN(c2cc(N3CCN(C(=O)c4ccco4)CC3)c3c4c(onc24)-c2ccccc2C3=O)CC1 | 25µM* | 0 | ? | -15 | -32% | 0%
Cn1c(=O)c2c(nc(CN3CCc4ccccc4C3)n2CC(=O)c2ccccc2)n(C)c1=O | -31% | -7 | i | -3 | -5% | 7.9µM*
CC(C)N1CC=C2C(C#N)=C(N)C(C#N)(C#N)C(c3ccccc3)C2C1 (stereo unspecified) | -24% | -77* | i | 0 | -8% | 19%
CCOC(=O)c1ccc(NC(=O)c2ccc(C)c(S(=O)(=O)N3CCOCC3)c2)cc1 | -45% | 34 | 28µM* | 6 | 25µM* | -6%
O=C1CC(=Nc2ccc([N+](=O)[O-])cc2)NN1c1c(Cl)cc(Cl)cc1Cl | -70% | ? | i | 2 | / | 16µM*
Clc1ccc(OCCN2CCOCC2)cc1 | -13% | -16 | i | -5 | 6% | -13%
CC1CCN(CC(=O)NNC(=O)c2cccc(Br)c2)CC1 | -12% | -50* | i | -34 | -22% | 6%
